About 83,000 compounds went through this panel and 20% of them were active in at least one assay; those are over-represented in the sample as a whole.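 Interpretation: 100, growth as untreated; towards 0, rising growth inhibition; 0, no net growth; 0 to -100, cell death. Compounds scoring below 10 were considered active.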 Values without a mark were called inactive. Active and inactive are the calls of the source.

We go through 9 molecules from PubChem BioAssay (NCI).

Test systems include RPMI-8226 leukemia; OVCAR-8 ovarian; OVCAR-5 ovarian; OVCAR-4 ovarian; SK-OV-3 ovarian; IGROV1 ovarian; OVCAR-3 ovarian; HS 578T breast; NCI/ADR-RES ovarian; T-47D breast; BT-549 breast; MDA-MB-435 melanoma; SW-620 colon; MCF7 breast; HCT-116 colon; HCC-2998 colon; KM12 colon.
Experiment in all cases: NCI-60 one-dose screen, 48 h (100 = growth as untreated, 0 = no growth, -100 = all killed)
Conditions in all cases: 10 µM unless noted

Turning to `O=CN1N=C(c2ccc(Nc3ccnc4cc(Cl)ccc34)cc2)CC1c1ccccc1` (stereo not drawn), the growth is 17.2% in the assay on RPMI-8226 leukemia; 51.8% with OVCAR-8 ovarian; 84.1% with OVCAR-5 ovarian; 39% with OVCAR-4 ovarian; 41.3% in the assay on SK-OV-3 ovarian; 50.2% in the assay on IGROV1 ovarian. Also, the growth in the assay on OVCAR-3 ovarian is 14.6%; in the assay on HS 578T breast, 47.5%; in the assay with NCI/ADR-RES ovarian it was 7.22% (active); in the assay on T-47D breast, 31.7%; with BT-549 breast it was 39.1%; in the assay with MDA-MB-435 melanoma, 8.64% (active). Besides, the growth was 31.8% with SW-620 colon; 18.2% in the assay on MCF7 breast; 24% with HCT-116 colon; 36.2% in the assay on HCC-2998 colon; 35.9% in the assay on KM12 colon.

`COc1ccc2c(c1)/C(=C/c1sc(=S)n(Cc3ccco3)c1O)C=N2`: the growth in the assay with RPMI-8226 leukemia was 18.5%; with OVCAR-8 ovarian it was 40.7%; in the assay on OVCAR-5 ovarian, 76.8%; in the assay on OVCAR-4 ovarian, 73.7%; in the assay on SK-OV-3 ovarian, 68.6%; in the assay on IGROV1 ovarian, 47.8%. In addition, the growth with OVCAR-3 ovarian was 22.9%; in the assay on HS 578T breast, 20.4%; in the assay with NCI/ADR-RES ovarian, 13.3%; in the assay on T-47D breast, 45.3%; in the assay with BT-549 breast, 7.24% (active); in the assay with MDA-MB-435 melanoma, -32.7% (active). The growth in the assay with SW-620 colon was 28.1%; in the assay with MCF7 breast, 21.8%; in the assay with HCT-116 colon, 11.9%; in the assay on HCC-2998 colon, 44.7%; in the assay with KM12 colon, 23.9%.

In the case of `COc1ccc(OC)c(/C=C/c2nnc(Nc3ccccc3)o2)c1`, the growth with RPMI-8226 leukemia was 103%; in the assay on OVCAR-8 ovarian it was 105%; in the assay with OVCAR-5 ovarian it was 93.2%; in the assay on OVCAR-4 ovarian, 102%; in the assay with SK-OV-3 ovarian it was 109%; in the assay on IGROV1 ovarian, 109%. For the same molecule, the growth in the assay on OVCAR-3 ovarian was 103%; in the assay on HS 578T breast, 98.5%; in the assay with NCI/ADR-RES ovarian it was 94.1%; with T-47D breast, 80.4%; in the assay on BT-549 breast it was 97.1%; with MDA-MB-435 melanoma, 89.1%. Also, the growth in the assay with SW-620 colon is 113%; in the assay on MCF7 breast, 98.3%; in the assay with HCT-116 colon it was 103%; in the assay on HCC-2998 colon, 102%; in the assay on KM12 colon, 89%.

In the case of `COc1ccc(OC)c(/C=C/C(=O)N/N=C/c2ccccc2)c1`, the growth with RPMI-8226 leukemia was 54.4%; in the assay with OVCAR-8 ovarian it was 54.8%; with OVCAR-5 ovarian, 85%; in the assay with OVCAR-4 ovarian it was 78.2%; with SK-OV-3 ovarian, 60%; in the assay on IGROV1 ovarian, 38.5%. In addition, the growth is 6.02% (active) in the assay with OVCAR-3 ovarian; 66.5% in the assay with HS 578T breast; 8.51% (active) in the assay on NCI/ADR-RES ovarian; 39.7% in the assay on T-47D breast; 60.8% in the assay on BT-549 breast; -7.51% (active) with MDA-MB-435 melanoma. Moreover, the growth in the assay with SW-620 colon was 28.7%; with MCF7 breast, 17.3%; in the assay with HCT-116 colon it was 14.2%; in the assay on HCC-2998 colon, 66.4%; with KM12 colon, 31%.

On to `Cc1ccc(C(=O)NCCNc2nccc(-c3c(-c4cccc(F)c4)nc4sccn34)n2)cc1`, for which the growth in the assay with RPMI-8226 leukemia is 53.8%; in the assay with OVCAR-8 ovarian, 55%; in the assay on OVCAR-5 ovarian, 69.2%; in the assay with OVCAR-4 ovarian it was 67.8%; with SK-OV-3 ovarian it was 64.3%; in the assay with IGROV1 ovarian it was 23.1%. The growth in the assay with OVCAR-3 ovarian is 61.6%; in the assay with HS 578T breast, 33%; in the assay on NCI/ADR-RES ovarian, 55.6%; in the assay on T-47D breast, 42.4%; in the assay on BT-549 breast, 55.2%; in the assay with MDA-MB-435 melanoma, 41.6%. Besides, the growth in the assay on SW-620 colon was 61.8%; in the assay on MCF7 breast it was 27.2%; in the assay on HCT-116 colon, 27%; in the assay with HCC-2998 colon it was 64.2%; in the assay with KM12 colon it was 77.5%.

In the case of `NC[C@@H]1O[C@H](O[C@@H]2[C@@H](CO)OC(O[C@@H]3[C@@H](O)[C@H](N)C[C@H](N)[C@H]3OC3O[C@H](CN)[C@@H](O)[C@H](O)[C@H]3N)[C@@H]2O)[C@H](N)[C@@H](O)[C@@H]1O` (stereo partly drawn), the growth in the assay with RPMI-8226 leukemia was 104%; with OVCAR-8 ovarian, 98%; with OVCAR-5 ovarian it was 104%; with OVCAR-4 ovarian, 107%; with SK-OV-3 ovarian, 119%; with IGROV1 ovarian it was 110%. Moreover, the growth in the assay on OVCAR-3 ovarian was 111%; with HS 578T breast it was 111%; with NCI/ADR-RES ovarian, 105%; in the assay with T-47D breast, 115%; with BT-549 breast, 109%; in the assay on MDA-MB-435 melanoma, 102%. The growth is 109% with SW-620 colon; 103% with MCF7 breast; 102% in the assay with HCT-116 colon; 108% with HCC-2998 colon; 110% in the assay on KM12 colon.

With `O=C1CSC(c2c(Cl)cccc2Cl)N1c1nc(Cl)cc(=O)[nH]1` (stereo not drawn), the growth in the assay on RPMI-8226 leukemia was 58.7%; with OVCAR-8 ovarian it was 107%; in the assay with OVCAR-5 ovarian, 94.4%; in the assay on OVCAR-4 ovarian, 130%; in the assay with SK-OV-3 ovarian it was 109%; in the assay on IGROV1 ovarian, 71.9%. Further, the growth with OVCAR-3 ovarian is 107%; in the assay on HS 578T breast, 109%; with NCI/ADR-RES ovarian, 95%; with T-47D breast, 104%; with BT-549 breast, 228%; in the assay on MDA-MB-435 melanoma it was 111%. Also, the growth in the assay with SW-620 colon is 102%; in the assay with MCF7 breast, 107%; with HCT-116 colon it was 103%; in the assay on HCC-2998 colon, 102%; with KM12 colon, 112%.

`COc1ccc(/C=C(\C#N)n2nnc3c(F)cccc32)cc1`: the growth is 17.9% in the assay on RPMI-8226 leukemia; 16.3% in the assay on OVCAR-8 ovarian; 15.7% in the assay with OVCAR-5 ovarian; 37.8% in the assay on OVCAR-4 ovarian; 39% with SK-OV-3 ovarian; 13.2% with IGROV1 ovarian. Moreover, the growth in the assay on OVCAR-3 ovarian is -34% (active); in the assay on HS 578T breast, -4.6% (active); in the assay with NCI/ADR-RES ovarian, 0.281% (active); with T-47D breast it was 16.1%; in the assay on BT-549 breast it was 45.4%; in the assay on MDA-MB-435 melanoma, -78.4% (active). The growth in the assay on SW-620 colon is 15.6%; in the assay on MCF7 breast it was 18.8%; in the assay on HCT-116 colon, 8.75% (active); in the assay on HCC-2998 colon, 1.33% (active); in the assay on KM12 colon, 7.96% (active).

Turning to `COC(=O)c1ccc2[nH]c(O)c(C(=Nc3ccc(N(C)C(=O)CN4CCN(C)CC4)cc3)c3ccccc3)c2c1`, the growth in the assay on RPMI-8226 leukemia is -6.02% (active); in the assay with OVCAR-8 ovarian, 26%; with OVCAR-5 ovarian, 57.2%; with OVCAR-4 ovarian, 34.2%; with SK-OV-3 ovarian, 5.32% (active); with IGROV1 ovarian, 10.2%. Also, the growth is 50.5% with OVCAR-3 ovarian; -18.2% (active) with HS 578T breast; 83.8% in the assay on NCI/ADR-RES ovarian; 59.8% in the assay on T-47D breast; 11.2% in the assay on BT-549 breast; 27.2% in the assay with MDA-MB-435 melanoma. Further, the growth with SW-620 colon is 6.45% (active); in the assay on MCF7 breast, 27.6%; with HCT-116 colon, 6.52% (active); with HCC-2998 colon it was 25.7%; in the assay on KM12 colon it was 13.9%.
